From PubChem BioAssay AID620 (Sanford-Burnham Center for Chemical Genomics, 2007) come the findings set out here.

SMILES strings stand for the structures. About 360 (0.41%) of roughly 87,000 compounds were called active. The list comes from a sample in which actives are over-represented; it also holds similar structures and randomly drawn compounds. A number with no mark means an inactive call. No stated cut-off is given here; in the data, active means cytotoxicity above about 50%; inactive means the rest.

The nature of this experiment: cytotoxicity in HT1080 fibrosarcoma cells, cell-based, fluorescence readout (AID 620).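 Further: cells exposed to compound overnight then 4 h with Alamar Blue; 0% = vehicle DMSO and 100% = killing control.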 Particulars: HT1080 viability, at 10 µM, stronger effect = higher value.
As to `O=C(Nc1nccs1)c1ccc(S(=O)(=O)NCC2CCCCC2)cc1`, the cytotoxicity was -11.1%.

Consider `Cc1onc(-c2ccccc2)c1C(=O)Nc1cc(C(F)(F)F)ccc1N1CCOCC1`, for which the cytotoxicity is 59.2% (active).

`COc1ccc(C(CC(=O)O)NC(=O)COc2ccc(C)cc2)cc1OC` (stereo unspecified): the cytotoxicity is 4.5%.

On to `Cc1noc(C)c1CSc1nc2ccccc2c(=O)n1-c1ccccc1`, for which the cytotoxicity was 48.9%.

Regarding `COc1ccc2[nH]cc(C(=O)N3CCCCC3)c(=O)c2c1`, the cytotoxicity was -0.4%.

For `CCOC(=O)c1c(C)sc2c1N(C(=O)CN(CC)CC)c1cc(Cl)ccc1S2`, the cytotoxicity is 6.5%.

Consider `CC(C)CCn1c(N)c(S(=O)(=O)c2cccs2)c2nc3ccccc3nc21`, for which the cytotoxicity is 57% (active).

`Cc1cc(C)nc(N2CCN(c3nc(C)nc4c3oc3ccccc34)CC2)n1`: the cytotoxicity is -3.6%.

In the case of `Cn1cnc([N+](=O)[O-])c1NC(C)(C)C`, the cytotoxicity was 8.7%.

For the compound `COc1ccc(OC)c(NC(=O)CN2C(=O)c3ccccc3S2(=O)=O)c1`, the cytotoxicity is -3.4%.

With `Cc1nc(NC(C)C)c2oc3ccccc3c2n1`, the cytotoxicity was -2.5%.

For `Cc1[nH]nc2c1C(C(C)C)C(C#N)=C(N)O2` (stereo unspecified), the cytotoxicity is 11.3%.

Take `CCOC(=O)c1c(C)[nH]c2cc(Br)c(OC)cc12`: the cytotoxicity was -9%.

`Cn1cc(S(=O)(=O)NCc2cccs2)c(=O)n(C)c1=O`: the cytotoxicity is 0.5%.

For the compound `CC(C)Cc1nnc(NC(=O)CC(=O)Nc2ccccc2C(=O)O)s1`, the cytotoxicity is -4.8%.

With `COc1ccc(OCCSc2nnc3sc4ccccc4n23)cc1`, the cytotoxicity was -2.4%.

Take `CCCC12CN3CC(C)(CN(C1)C3c1ccc3c(c1)OCO3)C2=O` (stereo unspecified): the cytotoxicity was -1.1%.

`c1ccc(-c2noc(C3CCCCC3)n2)nc1`: the cytotoxicity is -7.2%.

`CNc1nc(-c2ccccn2)nnc1-c1ccccc1`: the cytotoxicity is 10.4%.

For the compound `Cc1ccc(Cc2c(C)nc3nc(SCC(=O)NCc4ccco4)nn3c2C)cc1`, the cytotoxicity was 69.7% (active).

Turning to `COCCNC(=O)CN(Cc1ccc2c(c1)OCO2)C(=O)CCC(=O)Nc1nccs1`, the cytotoxicity is -8.1%.

For the compound `Cc1ccc(C2CC(=O)Nc3cc4c(cc32)OCCO4)s1` (stereo unspecified), the cytotoxicity is 7.9%.

In the case of `CCOC(=O)N1CCN(C(=O)c2ccccc2Oc2ccccc2)CC1`, the cytotoxicity is 3.5%.

On to `Cc1cc(C)n(-c2nc3c(c(=O)[nH]c(=O)n3C)n2CCc2ccccc2)n1`, for which the cytotoxicity was 15.7%.

`COc1cc(C2C(C#N)=C(C)NC3=C2C(=O)c2ccccc23)cc(OC)c1OC` (stereo unspecified): the cytotoxicity is 68.6% (active).

Regarding `CCOc1ccc(N(C(=O)Cn2nnc3ccccc32)C(C(=O)NC(C)(C)CC)c2cccn2C)cc1` (stereo unspecified), the cytotoxicity is 15%.

As for `COc1ccc(-c2cc(C(=O)N3CCN(c4ccccn4)CC3)c3ccccc3n2)cc1`, the cytotoxicity was 3.7%.

Turning to `Nc1ccc(Br)c2c1C(=O)c1ccccc1C2=O`, the cytotoxicity is -18.1%.

`NC(=O)c1ccccc1OCC(=O)NS(=O)(=O)c1ccc(Cl)cc1`: the cytotoxicity was -12.8%.

On to `CCCCOc1ccc(C(=O)N2CC(C)OC(C)C2)cc1` (stereo unspecified), for which the cytotoxicity was -6.4%.

For the compound `COc1ccc(C)cc1NC(=O)NC1CCN(Cc2ccccc2)CC1`, the cytotoxicity was 3%.

As for `CCOC(=O)C1CCN(C(=O)Nc2ccc3nc(C)c(C)nc3c2)CC1`, the cytotoxicity is 2.9%.

Turning to `CCC(C)(C)n1c(=O)[nH]c2c(c1=O)CCC2`, the cytotoxicity was 25.2%.

Turning to `C=CCSc1ncc(C#N)c(N)n1`, the cytotoxicity is 14.9%.

As for `CN(C)/C=C(\C(=O)c1ccc(Cl)cc1)c1nnnn1-c1ccc(Cl)cc1`, the cytotoxicity is 5.8%.

Consider `CN1C(=O)c2ccc(S(=O)(=O)c3ccc(C(=O)O)cc3)cc2C1=O`, for which the cytotoxicity was 3.3%.

In the case of `O=C(Nc1ccc(N2CCN(C(=O)c3ccco3)CC2)c(Cl)c1)c1cc2ccccc2o1`, the cytotoxicity is 81.6% (active).

For the compound `COc1ccc(Nc2nc(N3CCCC3)c3ccccc3n2)cc1`, the cytotoxicity was 19.5%.

For `Clc1ccc(C2C3=C(Nc4ncnn42)c2ccccc2CC3)cc1` (stereo unspecified), the cytotoxicity is -2.4%.

Turning to `CCC1=C2CC[C@H]3C(=O)N(CC)C(=O)[C@H]3[C@H]2[C@@]2(Cc3ccccc3)C(=O)N(CC3CC3)C(=O)N2C1=O`, the cytotoxicity is 2.7%.

As for `CSc1cc(-c2ccccc2)n(Cc2c(Cl)cccc2Cl)c(=O)c1C#N`, the cytotoxicity is 58.7% (active).

For `COc1ccccc1NC(=O)N(Cc1ccco1)Cc1cc2cc(C)cc(C)c2[nH]c1=O`, the cytotoxicity is 3.9%.

Regarding `CN1Cc2cc(C(=O)c3cc(Cl)cc(CSc4ncccn4)c3O)cnc2NC1=O`, the cytotoxicity is 70.1% (active).

In the case of `CCC(C)[C@H](NC(=O)NCc1cccs1)C(=O)O` (stereo partly specified), the cytotoxicity is 8.7%.

For the compound `O=C(N1CCN(c2ccccn2)CC1)N1c2ccccc2Sc2ccccc21`, the cytotoxicity was 59.7% (active).

With `COc1cccc(NC(=O)Nc2ccc3c(c2)N(C)C(=O)CS3)c1`, the cytotoxicity is 6%.

Turning to `Cc1c(C(=O)OC2CCC(C)CC2)[nH]c2c1C(=O)CCC2` (stereo unspecified), the cytotoxicity was 0.6%.

As for `CCN1C(=O)/C(=C\N2CCCCCC2)SC1=S`, the cytotoxicity was -5.6%.

`O=C(NCC(c1cccs1)N1CCOCC1)c1ccc(Cl)s1` (stereo unspecified): the cytotoxicity is 62.9% (active).

Consider `COc1ccc(NC(=O)c2cc(OC)c(OC)c(OC)c2)cn1`, for which the cytotoxicity was 3.1%.

In the case of `COc1cc(C2=NOC(C(=O)NCc3ccco3)C2)cc(OC)c1OC` (stereo unspecified), the cytotoxicity was 54.4% (active).

Take `O=C1c2[nH]nc(-c3ccccc3O)c2C(c2cccc(Cl)c2)N1Cc1ccco1` (stereo unspecified): the cytotoxicity is 3.9%.

On to `CCN(CC)c1ccc(NC(=O)c2c(OC)cccc2OC)c(C)c1`, for which the cytotoxicity was -1.4%.

Take `O=C(NCc1cccs1)C1CC(c2ccccc2O)=NO1` (stereo unspecified): the cytotoxicity is -1.4%.

Take `CC(C)=CCC/C(C)=C/CCC(C)NCCN1CCNCC1` (stereo unspecified): the cytotoxicity is 6.9%.

Take `CCCCCC(=O)OC(CN1CCCCC1)CN1CCCC1=O` (stereo unspecified): the cytotoxicity is 6.6%.

Regarding `COc1cc(OC)cc(-c2nnc(SCC(=O)N3CCCC3)o2)c1`, the cytotoxicity was 9%.

As to `COc1ccc(Oc2cn[nH]c2-c2ccc(O)cc2O)cc1`, the cytotoxicity is 19%.

Turning to `CCOC(=O)COc1ccc(S(=O)(=O)N2CCN(c3ccccc3F)CC2)cc1`, the cytotoxicity was -0.3%.

In the case of `CCN(CC)c1ccc(-c2nn3c(-c4ccccc4OC)nnc3s2)cc1`, the cytotoxicity is 50.1% (active).

With `COc1ccc(-c2nnc3n2N=C(c2ccccc2)CS3)cc1OC`, the cytotoxicity is -10.6%.

`CCn1cnc2cc(NCc3nc4ccccc4n3C)ccc21`: the cytotoxicity is 1.7%.

Consider `O=C(NCc1cccs1)c1noc2c1CCCCC2`, for which the cytotoxicity was -0.7%.

Turning to `CCC(C)NS(=O)(=O)c1ccc(-c2csnn2)s1` (stereo unspecified), the cytotoxicity was -2.6%.

For the compound `CC1CCc2c(sc3ncnc(SCC(=O)c4ccccc4)c23)C1` (stereo unspecified), the cytotoxicity is 4.4%.

Consider `CC(C)(C)NC(=O)Cn1nnnc1-c1nonc1N`, for which the cytotoxicity is 0.2%.

For the compound `COc1ccc(C2C(C(C)=O)=C(O)C(=O)N2C)c(OC)c1` (stereo unspecified), the cytotoxicity is 5.8%.

As for `O=C(CC1(O)C(=O)Nc2cc(Cl)cc(Cl)c21)c1ccccc1O` (stereo unspecified), the cytotoxicity was -66.6%.

Regarding `Cc1cc(NC(=O)COC(=O)c2ccc(S(=O)(=O)N3CCCc4ccccc43)cc2)no1`, the cytotoxicity was 52.4% (active).

As to `CCn1c(SCC(=O)Nc2ccc3c(c2)OCCO3)nnc1-c1ccccn1`, the cytotoxicity is 37%.

`O=C(CCNS(=O)(=O)c1ccccc1F)NCc1ccc2c(c1)OCO2`: the cytotoxicity was -0.4%.

For the compound `CCc1ccc2c(c1)[C@]1(C(=O)N2)[C@@H]2C(=O)N(Cc3ccccc3)C(=O)[C@@H]2[C@@H]2CCCN21`, the cytotoxicity is -2.5%.

In the case of `CCSc1nnc(NC(=O)c2ccccn2)s1`, the cytotoxicity was -11%.

As for `CCc1ccc(NC(=O)CCn2ccnc2C)cc1`, the cytotoxicity was -7%.

As to `COc1ccc(C(=O)n2c(-c3ccco3)nc3ccccc32)cc1`, the cytotoxicity is 56.2% (active).

As for `CN1/C(=C\C(=O)c2ccco2)C(C)(C)c2ccccc21`, the cytotoxicity was 9%.

Take `O=S(=O)(c1ccc2c(c1)C(=NO)c1cc(S(=O)(=O)N3CCCCC3)ccc1-2)N1CCCCC1`: the cytotoxicity is 102% (active).

Take `CCOc1ccc(N(CC(=O)Nc2ccc(C)cc2)S(=O)(=O)c2c(C)noc2C)cc1`: the cytotoxicity was 3.5%.

Regarding `CCOCc1nnc(NC(=O)c2ccc(OC)cc2)s1`, the cytotoxicity is 7.7%.

In the case of `CNC(=O)CSc1nc2nc(C)cc(C)n2n1`, the cytotoxicity is 16.5%.

Take `O=C(c1ccccc1-c1ccccc1)N1CCCC1`: the cytotoxicity is 7.3%.

Regarding `CCCCNc1c(C(=O)OCC)c(=O)[nH]c2ccccc12`, the cytotoxicity was 0.1%.

As to `COc1ccc(-c2nc3ccccc3s2)cc1O`, the cytotoxicity was -4%.

Consider `Cc1nc2c(cnn2-c2ccccc2Cl)c(=O)n1-c1ccc(N2CCC(C)CC2)cc1`, for which the cytotoxicity was 0.5%.

In the case of `Nc1cccc(Nc2nc(OC(C(F)(F)F)C(F)(F)F)nc(OC(C(F)(F)F)C(F)(F)F)n2)c1`, the cytotoxicity was -15.3%.

With `N#CCCCSc1nnc(-c2ccccn2)o1`, the cytotoxicity was 0.3%.

Turning to `CNC(=S)NN(c1ccccc1)c1ccccc1`, the cytotoxicity is 30.1%.

Take `COc1cc(CNc2cc(C)ccc2C)cc(OC)c1OC`: the cytotoxicity is -14.1%.

`COc1ccc(CNC(=O)c2c(N)n(CCCN3CCOCC3)c3nc4ccccc4nc23)cc1`: the cytotoxicity is 15.1%.

As for `Cc1c(C(=O)OCCOC(C)C)[nH]c2c1C(=O)CC(C)(C)C2`, the cytotoxicity was -5.6%.

Turning to `COc1cc(C2=NOC(C(=O)NCc3cccs3)C2)cc(OC)c1OC` (stereo unspecified), the cytotoxicity is 58.1% (active).

As to `COC(=O)N1[C@H](C)C=C[C@]1(Cc1ccccc1)C(=O)OC`, the cytotoxicity is -24.7%.

Regarding `CC(=O)c1ccc(NC(=O)CSc2nc3nc(C)cc(C)n3n2)cc1`, the cytotoxicity was -1.8%.

With `CC1CC(C)CN(C(=O)c2ccccc2Nc2ccc(SC(F)F)cc2)C1` (stereo unspecified), the cytotoxicity is -5.3%.

For the compound `Cn1c(SCc2cc(=O)[nH]c3ccccc23)nnc1-c1ccc(Br)cc1`, the cytotoxicity was 6%.

In the case of `Cc1ccc(-c2noc(CCC(=O)NCc3ccco3)n2)cc1`, the cytotoxicity was 64% (active).

Consider `Clc1ccc2c(c1)C1=C(C(c3ccncc3)O2)C(c2ccc(Br)cc2)n2ncnc2N1` (stereo unspecified), for which the cytotoxicity is 50.7% (active).

In the case of `c1ccc(CNCCN2CCNCC2)nc1`, the cytotoxicity is 6.5%.

In the case of `C=CCOC(=O)c1[nH]c2c(c1C)C(=O)CC(c1ccco1)C2` (stereo unspecified), the cytotoxicity was 67.5% (active).

Take `CCCCn1c(SCC(=O)N2CCC(C)CC2)nc2cc(S(N)(=O)=O)ccc21`: the cytotoxicity was 27.9%.

As for `CCCOc1c(OC)cccc1C1CC(=O)Nc2cc3c(cc21)OCO3` (stereo unspecified), the cytotoxicity is -2.6%.
